Glioma ERSR ind: induces the endoplasmic reticulum stress response in human glioma cells; U87-MG GRP78 promoter luciferase reporter, 16 h; Potency, µM, inactives show top-dose activation, usual class: activators; 420,000 compounds, 0.02% hits; AID 602332; also: series mostly up to about 76 µM; % of control where 0% means no effect; nearly all actives have a fitted effect of over 35% in size
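Stably transfected U87-MG human glioma cells carrying a GRP78-based luminescent sensor were seeded at 1000 cells/well, pin-dosed with compounds and incubated 16 h. Luciferase reagent was then added, and end-point luminescence was read after 10 min at room temperature.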
VDR inhibitor: vitamin D3 receptor (human) inhibition; VDR-SRC2-3 peptide fluorescence polarization, 2 h; 400,000 compounds, 0.93% hits; Potency, µM, without a hit: max response, negative = inhibition, actives largely listed as inhibitors; P11473; also: % is scaled to controls: 0 for no effect and ±100 for the full control effect
Target sequence (P11473 whole entry, looked up): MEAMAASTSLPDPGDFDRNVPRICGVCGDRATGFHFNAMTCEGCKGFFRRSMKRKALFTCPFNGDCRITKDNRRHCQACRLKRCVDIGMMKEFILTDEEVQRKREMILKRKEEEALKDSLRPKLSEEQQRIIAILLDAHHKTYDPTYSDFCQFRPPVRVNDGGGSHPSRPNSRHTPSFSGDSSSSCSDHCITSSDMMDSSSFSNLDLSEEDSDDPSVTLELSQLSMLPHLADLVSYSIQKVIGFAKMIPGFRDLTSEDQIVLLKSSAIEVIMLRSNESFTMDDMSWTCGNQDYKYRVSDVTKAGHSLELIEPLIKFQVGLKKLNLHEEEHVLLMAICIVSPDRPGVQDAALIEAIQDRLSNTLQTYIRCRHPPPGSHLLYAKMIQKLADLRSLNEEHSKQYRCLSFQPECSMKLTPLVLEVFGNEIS
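Two reagent solutions held at 4 deg C in the dark were dispensed, compounds pinned at 23 nl, and the mixture incubated 2 h at room temperature. Read-out: fluorescence polarization of VDR–SRC2-3 peptide binding.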
G9a inh: blocks human histone lysine methyltransferase G9a | G9a H3K9 monomethylation, AlphaScreen, 2 h | 350,000 compounds, 8.8% hits | AID 504332 | Potency, µM (top dose mostly 102 µM), for inactives: at the top dose activity, negative = inhibition, usual class: inhibitors | Q96KQ7; also: % is scaled to controls: 0 for no effect and ±100 for the full control effect; nearly all actives have a fitted effect of over 75% in size
Target sequence (Q96KQ7 913-1193 limits assumed): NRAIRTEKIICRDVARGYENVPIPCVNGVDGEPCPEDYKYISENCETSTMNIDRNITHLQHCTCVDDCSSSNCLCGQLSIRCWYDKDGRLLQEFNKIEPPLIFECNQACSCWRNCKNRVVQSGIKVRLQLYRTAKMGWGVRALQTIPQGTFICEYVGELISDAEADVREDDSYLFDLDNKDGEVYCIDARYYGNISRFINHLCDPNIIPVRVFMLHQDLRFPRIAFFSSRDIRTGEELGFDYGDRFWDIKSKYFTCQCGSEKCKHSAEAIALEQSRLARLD
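AlphaScreen read-out: biotin-H3K9 peptide (500 nM) methylation by 20 nM enzyme with 20 uM SAM, 2 h at room temperature after 15 min compound preincubation; anti-monomethyl H3K9 antibody plus donor/acceptor beads, 10 min dark.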
Sfp inh: blocks B. subtilis Sfp PPTase activity; Biochemical Sfp PPTase activity, qHTS; Potency, µM, inactives show largest response in the series, negative = inhibition, actives largely listed as inhibitors; 310,000 compounds, 3.5% hits;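 also: the enzyme is Sfp with the accession as filed and its product quenches rhodamine fluorescence; 0% = enzyme reaction without inhibitor and -100% = no enzyme wells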
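Fluorescence-quenching assay with 15 nM Sfp, 5 uM rhodamine-CoA and 12.5 uM BHQ-2-labelled ybbR peptide in pH 7.6 Hepes/MgCl2 buffer. Enzyme was pre-incubated with compound for 15 min at room temperature. Rate was taken from the 30-min fluorescence change (525/598 nm).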
12-LOX inh: blocks human arachidonate 12S-lipoxygenase. P18054. purified 12hLO, xylenol orange hydroperoxide absorbance. Potency, µM (titrated, usually from 108 µM), for the others: top-dose activity change, negative = inhibition, hits mostly inhibitors. 580,000 compounds, 1.1% hits. AID 1671190; also: % is scaled to controls: 0 for no effect and ±100 for the full control effect
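Purified human 12hLO at 150 nM in 25 mM Hepes, 0.01% Triton X-100, pH 7.0, preincubated 15 min at room temperature with compound. Reaction started with 40 uM arachidonic acid, 30 min at room temperature. Hydroperoxide measured by Fe-xylenol orange, 573/405 nm absorbance ratio.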
* hit, by the source's call; ? = inconclusive; · = not tested or not shown; ! = a repeat was not active; [ ] = dose if it differs, or a comment. The entries come from a sample that favours hits as a whole. Calls follow the shape of the dose curve; as a rule, active = well fitted curve in the direction sought with a large enough effect; inconclusive = small, poorly fitted or top-dose-only effect, or another doubt; inactive = no such curve, though single readings can be large; an effect the other way counts as inactive or inconclusive. Potency is read from the fitted curve at half-maximal effect.

SMILES	Glioma ERSR ind	VDR inhibitor	G9a inh	Sfp inh	12-LOX inh
O=[N+]([O-])c1ccc2nc(SCc3cn4cccnc4n3)[nH]c2c1	-3%	-10%	?	-21%	-7%
Cn1c(SCCCC(=O)c2ccc(F)cc2)nnc1-c1ccncc1	-3%	-7%	7%[2.33 µM]	-3%	3%
O=[N+]([O-])c1ccccc1S(=O)(=O)Nc1cccc(-n2cccn2)c1	·	·	·	·	11%
CCCCN1C(=O)/C(=C/C=C2\SCCN2C)SC1=S	7%	-5%	13µM*	-20%	?
COc1cccc(C=C(C#N)C(=O)c2ccccc2)c1	-3%	·	·	·	?
CN1CCN(C(=S)C(=O)NCc2ccccc2)CC1	-1%	-6%	6%	5%	0%
O=C1C(=O)N(Cc2cccnc2)C(c2cccc(O)c2)/C1=C(\O)c1ccc2c(c1)OCCO2 (stereo unspecified)	-2%	0%	35µM*	5%	-21%
O=C(NCc1cccc(F)c1)C1Cn2cccc2C(=O)N1Cc1cccnc1 (stereo unspecified)	·	·	·	·	42%
Fc1ccccc1-c1ccc(-c2nn3c(-c4ccco4)nnc3s2)o1	·	·	·	·	8.9µM*
NS(=O)(=O)c1ccc(NC(=O)CN(Cc2ccc3c(c2)OCO3)C2CCCC2)cc1	·	·	·	·	-23%
N#Cc1ccccc1COC(=O)c1ccccc1C(=O)c1ccccc1	·	·	·	·	6%
CCOc1ccc(-c2ccc(SCC(=O)Nc3nnc(CC)s3)nn2)cc1	6%	-10%	28µM*	3%	-4%
CC(=O)Nc1ccc(NC(=O)c2ccccc2Nc2ccccc2)cc1	-3%	1%	50µM*	5%	-8%
CCN1CCN(CCCNC(=O)c2ccc(/C=C3/Sc4ccccc4N(Cc4ccccc4F)C3=O)cc2)CC1	-11%	-4%	?	50µM*	-27%
COC(=O)c1ccc(CSc2ccc3nnc(-c4ccc(F)cc4)n3n2)o1	-1%	-10%	-12%	-10%	-4%
Cc1ccccc1-c1cc(C(=O)Nc2sc(C)c(C)c2C(N)=O)c2ccccc2n1	-7%	-1%	?	50µM*	?
CC(C)c1ccc(N2C(=O)CC(Sc3nc4ccccc4o3)C2=O)cc1 (stereo unspecified)	-6%	-1%	45µM*	?	0%
CC1(C)Cc2nc3sc(C(=O)NCCO)c(N)c3cc2CO1	3%	-6%	11µM*	?	-22%
Cc1nc(C(=O)N2CC(=O)N(C3CCCCC3)CC(OCc3ccccc3)C2)cs1 (stereo unspecified)	·	·	·	·	20%
CCC(=O)Oc1c(Sc2ccc(C)cc2)c(C)nn1-c1ccccc1	-4%	79µM*	10µM*	·	?
CCN(CC)c1nc2ccccc2nc1C(=O)Nc1ccc(F)c(F)c1	·	·	·	·	4%
CC(C)(C)c1ccc(C(=O)NC(=S)NNC(=O)COc2ccccc2)cc1	-2%	-6%	25µM*	-19%	32µM*
CC(=O)N[C@@H](CSC/C=C(\C)CCC=C(C)C)C(=O)O	-1%	0%	33%[59 µM]	45µM*!	-1%[12.5 µM]
Cc1ccc(NC(=O)CN2C(=O)S/C(=C\c3cccn3-c3cccc(C(=O)O)c3)C2=O)cc1C	-3%	-4%	·	?	-19%
CCN(c1ccccc1)S(=O)(=O)c1cc2c(cc1C)N(C)CCO2	-2%	3%	79µM*	10%	394%
SMILES	Glioma ERSR ind	VDR inhibitor	G9a inh	Sfp inh	12-LOX inh
Cc1ccc(-c2cc(C(=O)OCC(=O)N(C)C3CCS(=O)(=O)C3)c3ccccc3n2)c(C)c1 (stereo unspecified)	-4%	-25%	-36%	3%	-10%
O=C1/C(=C/c2cccnc2)SC(=S)N1Nc1ccccc1	0%	-5%	40µM*	-25%	65%
O=S(=O)(Nc1ccc(Cl)cc1)c1ccc(N2CCOCC2)c(NC(=S)NCCN2CCOCC2)c1	-4%	?	4.5µM*	4µM*	?
CCCCC(=O)Nc1ccc2nc(N3CCN(C(=O)OCC)CC3)cc(C(=O)O)c2c1	·	·	·	·	-81%
CCOC(=O)c1c(N)sc(C(=O)N2CCCCCC2)c1C	-3%	26%	-15%	1%	0%
O=C(CCSc1nnc(NC2CC2)s1)Nc1ccc(Br)cc1	·	·	·	·	-27%
Cc1ccccc1C(=O)Oc1ccc(F)cc1C(=O)/C=C/c1ccccc1F	·	·	·	·	-35%
Cc1nn(-c2ccccc2)c(N)c1Sc1ccc([N+](=O)[O-])cc1	-3%	?	10µM*	?	?
O=c1cc(-c2ccccc2Cl)oc2ccc(Cl)cc12	·	·	·	·	-14%
N#Cc1ccccc1Sc1ccccc1C(=O)NCC(c1ccco1)N1CCCCC1 (stereo unspecified)	-4%	3%	?	·	-2%
Cc1ccc(OCCCCNC(C)(C)C)c([N+](=O)[O-])c1	-4%	4%	10µM*	-28%	?
CCOC(=O)c1ccc(NC(=O)CSc2n[nH]c(-c3ccncc3)n2)cc1	2%	16%	?	11%	2%
CCOC(=O)c1ccc(N2C(=O)CC(SCC(=O)Nc3ccc(S(N)(=O)=O)cc3)C2=O)cc1 (stereo unspecified)	-5%	?	32µM*	-18%	5%
O=C(NCc1ccco1)c1ccc2nc3sc4c(c3c(=O)n2c1)CCCC4	·	·	?	10µM*	·
O=C(Cc1coc2cc3c(cc12)CCC3)OCCOc1ccccc1	·	·	·	·	-33%
O=C(Nc1ccc2c3c(cccc13)CC2)c1cccc(I)c1	·	·	·	·	3%
COc1ccc2sc(N(CCCN(C)C)C(=O)c3nc4ccccc4s3)nc2c1	-2%	22%	-46%	-9%	?
Cc1cc(SCC(=O)N/N=C/c2ccc(O)c(O)c2O)c(C)cc1Br	-6%	-18%	?	10µM*	?
O=S(=O)(Nc1ccc(N2CCOCC2)cc1)c1ccc2ccccc2c1	-1%	-6%	40µM*	-10%	-8%
CC(=O)c1cc2c(cc1NC(=O)CN1CCCCCCC1)OCO2	-9%	7%	10µM*	-25%	?
Cc1cccc2cc(C#N)c(SCC#N)nc12	-2%	-10%	25µM*	-1%	-14%
O=C(CNC(=O)c1ccc(Br)o1)NCc1ccc(Cl)cc1Cl	-4%	-16%	8%	10%	54%
CCn1c(SCc2ccccc2F)nc2cc(S(N)(=O)=O)ccc21	·	·	·	·	-18%
COc1ccc(Cl)cc1-c1ccc(C(=O)O)o1	-6%	112µM*	?	112µM*	·
CC(C)(C)OC(=O)N1CCN(C(C(=O)O)c2c[nH]c3ccc(OCC#N)cc23)CC1 (stereo unspecified)	·	·	·	·	11%
CCCCn1nc(C(=O)Oc2ccc3c(C)cc(=O)oc3c2)c2ccccc2c1=O	-3%	?	2.8µM*	3%	?
COc1cccc(C(=O)N2N=C(c3cccc(OC)c3)CC2(O)C(F)(F)F)c1 (stereo unspecified)	-2%	-6%	9%	-10%	19%
CCCCSc1oc(-c2ccco2)nc1S(=O)(=O)c1ccc(F)cc1	·	·	·	·	7.9µM*

High-throughput results deposited in PubChem by National Center for Advancing Translational Sciences (NCATS).
